Assay [1] is described as follows: yeast TOR pathway RPL19A-GFP modulators, primary screen, cell-based, S. cerevisiae, multiplex flow cytometry (AID 1862; in the data active = percent of DMSO control GFP below about 86%;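 note: lower values mimic rapamycin by blocking the RPL19A rise seen in DMSO cells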). Conditions: S. cerevisiae RPL19A-GFP strain, flow cytometry fluorescence, 3 h; at 10 µM; stronger effect = lower value. In general terms: In flow cytometry, cells or beads pass a laser one at a time.
Assay [2] can be described thus: modulators of MEP2-GFP levels in yeast, primary screen, S. cerevisiae, multiplex flow cytometry (AID 1867;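 active = GFP response, as percent of the DMSO control, above the screen-wide mean plus 3 SD, about 139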;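 note: median GFP channel fluorescence of barcode-gated MEP2-GFP cells measured by flow cytometry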). As to conditions: S. cerevisiae MEP2-GFP strain, 3 h, at 10 µM, stronger effect = higher value, 100% means same as DMSO wells.
Assay [3] can be described thus: modulators of CIT2-GFP expression in yeast, primary screen, S. cerevisiae, GFP fusion, multiplex flow cytometry (AID 1870;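 active = percent response above a set limit, the screen-wide mean plus 3 SD, cut at about 130% in these data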;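 note: barcoded CIT2-GFP strain pooled with four other GFP strains with rapamycin as positive control; median GFP fluorescence per well over plate mean of DMSO wells so 100% = DMSO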). Conditions: 3 h, at 10 µM, stronger effect = higher value.
The nature of assay [4]: modulators of LAP4-GFP expression in yeast, primary screen, S. cerevisiae, multiplex flow cytometry (AID 1873). Conditions: 3 h, at 10 µM, stronger effect = higher value.
Assay [5] can be described thus: modulators of AGP1-GFP expression in yeast TOR pathway, primary screen, cell-based, multiplex flow cytometry, S. cerevisiae (AID 1887;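 active = GFP signal above the screen-wide mean plus 3 SD, that is over about 124.5% of the solvent control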;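 note: AGP1-GFP fusion strain of S. cerevisiae within a five-strain barcoded multiplex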). As to conditions: 3 h, at 10 µM, stronger effect = higher value.
A short description of assay [6]: inhibitors of CD8+ T cell-vesicle binding, pilot screen, LFA-1/ICAM-1 modulator project, MLPCN validation set, flow cytometry (AID 2523;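 active = response below a set limit, under 55% cells CD8-positive and vesicle-bound, and CD8 cells' 90th-percentile brightness under 279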;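 for vesicle binding response: mean PE anti-B7-1 fluorescence of CD8+ cells relative to row control; 100% = QL9-loaded vesicles with DMSO vehicle in the same plate row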). Conditions: 2C mouse CD8+ T cells, at 7 µM, stronger effect = lower value; double positive events: measured here: CD8+/vesicle+ event percentage.
Assay [7] concerns the target Integrin beta-1 (Homo sapiens) + Integrin alpha-4 (Homo sapiens) (UniProt P13612+P05556). Briefly: inhibition of HUTS-21 binding to VLA-4, pilot screen, VLA-4 allosteric modulator project, U937 cells, HUTS-21 mAb, flow cytometry, validation set (AID 2674;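 active = inhibition above 50%, about 3 SD of the validation set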;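 note: antibody binding induced by the VLA-4 ligand LDV present at three times its Kd; 0% = LDV ligand with antibody and no compound and 100% = antibody without LDV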). Conditions: HUTS-21 LIBS mAb binding, at 6.7 µM, stronger effect = higher value, binding induced by LDV ligand.
The nature of assay [8]: superoxide lowering in aged yeast cells, pilot screen, validation compound set (AID 2706;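 active = superoxide response below 65% of plate, a cut near 3 SD across the whole screen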;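 note: yeast exposed to compound for one week at 30 degrees C before staining; 100% = mean of all compound wells on the same plate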). As to conditions: S. cerevisiae aging, superoxide DHE fluorescence; at 10 µM; stronger effect = lower value.
Assay [9] addresses Beta-adrenergic receptor kinase 1 (Homo sapiens) (UniProt P25098). Description: GRK2 binders displacing RNA aptamer, biochemical, validation, human GRK2, bead flow cytometry (AID 488806;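 active = aptamer binding inhibition above 30%, about 3 SD of noise from non-fluorescent compounds; inactive = inhibition at or below 30%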). Conditions: bead-bound GRK2, FAM-aptamer displacement, at 10 µM, stronger effect = higher value.
Assay [10] has as its target Beta-2 adrenergic receptor (Homo sapiens) (UniProt P07550). Briefly: beta2AR agonists driving receptor internalization, pilot screen, cell-based, FAP fluorogen, flow cytometry, validation set (AID 504459;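 active = percent response above 42, roughly 3 SD of non-fluorescent test compounds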;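 note: agonist-driven loss of surface beta2AR via internalization measured by FAP dye flow cytometry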). As to conditions: Am2.2-beta2AR cells, FAP surface receptor flow cytometry; at 10 µM; stronger effect = higher value.
The target of assay [11] is AP-2 complex subunit beta (Homo sapiens) (UniProt P63010). Description: inhibitors of arrestin peptide binding to AP2, pilot screen, biochemical, validation set, GST-AP2 beads, flow cytometry (AID 504541;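 active = inhibition above 54%, about 3 SD of non-fluorescent compounds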;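 note: AP2 carries R879A mutation and is captured from E. coli lysate; bead-bound FITC arrestin peptide fluorescence measuring arrestin peptide binding to AP2; 0% = DMSO wells and 100% = excess unlabeled arrestin peptide control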). Conditions: FITC arrestin peptide, at 10 µM, stronger effect = higher value, AP2 beta2 appendage fragment, R879A mutant.
A short description of assay [12]: yeast V-ATPase proton transport modulators, S. cerevisiae, pHLuorin, HTS validation (AID 504600; in the data active = response above about 15%;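 note: plate controls were DMSO for no effect and reference compound for full effect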). As to conditions: S. cerevisiae pHLuorin cytosolic pH, at 10 µM, stronger effect = higher value.
Assay [13] has as its system anti-desmoglein-3 scFv antibody binding to human DSG3. Description: inhibitors of anti-DSG3 scFv binding to DSG3, pilot screen, biochemical, validation compound set, bead-based, flow cytometry (AID 588368;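 active = binding below the plate cutoff, the plate median minus 3 SD, with a reading above zero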;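 note: signal is the median channel fluorescence of bead-bound GFP antibody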). Conditions: Protein G beads, DSG3-Fc, scFv-GFP binding, at 10 µM, stronger effect = lower value.
A short description of assay [14]: inhibitors of fungal efflux pumps CDR1, CDR2, MDR1, pilot screen, validation compound set, multiplex, phenotypic (AID 588506;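 active = efflux inhibition above 0.42, the validation set average plus 4 SD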;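 note: Nile Red retained in cells so higher fluorescence means more efflux inhibition; 0 = negative control wells and 1 = enniatin B 25 µM full block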). Conditions: S. cerevisiae pump-expressing triplex, Nile Red efflux flow cytometry; at 10 µM; stronger effect = higher value; the pumps come from Candida albicans.
Assay [15] concerns the target ATP-binding cassette sub-family B member 6 (Homo sapiens) (UniProt Q9NP58). Briefly: ABCB6 transporter inhibitors, pilot screen, K562-ABCB6 cells, flow cytometry, validation set (AID 588550;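 active = inhibition above the screen-wide mean plus 3 SD, about 51%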;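 note: 0% = DMSO wells and 100% = benzethonium chloride 70 µM positive control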). Conditions: K562-ABCB6 porphyrin accumulation, 1 h, at 10 µM, stronger effect = higher value.
The nature of assay [16]: promoters of myeloid differentiation in arrested cells, primary screen, cell-based, GFP/MAC1 double positive, flow cytometry, validation set (AID 588685;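 active = differentiation response of at least 50%, scaled between solvent and reference control, from cells with both markers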;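 note: compound exposure lasts four days before antibody staining and flow analysis; 0% = DMSO wells and 100% = 5 µM fulvestrant positive control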). Conditions: ER-HoxA9 marrow cells, stronger effect = higher value, normalized: vehicle 0, fulvestrant 100.

SMILES strings stand for the structures. Results filed as inconclusive are left out. Activity calls are given as the source filed them.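 Rule for the calls, unless noted: active = GFP signal, as percent of the solvent control, above the screen mean plus 3 SD, about 149; inconclusive = no reading because the compound's own fluorescence upset strain identification; inactive = the rest.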

Sequence of AP-2 complex subunit beta (Homo sapiens) (P63010 whole entry, looked up, the tested form may be a part, one chain of several): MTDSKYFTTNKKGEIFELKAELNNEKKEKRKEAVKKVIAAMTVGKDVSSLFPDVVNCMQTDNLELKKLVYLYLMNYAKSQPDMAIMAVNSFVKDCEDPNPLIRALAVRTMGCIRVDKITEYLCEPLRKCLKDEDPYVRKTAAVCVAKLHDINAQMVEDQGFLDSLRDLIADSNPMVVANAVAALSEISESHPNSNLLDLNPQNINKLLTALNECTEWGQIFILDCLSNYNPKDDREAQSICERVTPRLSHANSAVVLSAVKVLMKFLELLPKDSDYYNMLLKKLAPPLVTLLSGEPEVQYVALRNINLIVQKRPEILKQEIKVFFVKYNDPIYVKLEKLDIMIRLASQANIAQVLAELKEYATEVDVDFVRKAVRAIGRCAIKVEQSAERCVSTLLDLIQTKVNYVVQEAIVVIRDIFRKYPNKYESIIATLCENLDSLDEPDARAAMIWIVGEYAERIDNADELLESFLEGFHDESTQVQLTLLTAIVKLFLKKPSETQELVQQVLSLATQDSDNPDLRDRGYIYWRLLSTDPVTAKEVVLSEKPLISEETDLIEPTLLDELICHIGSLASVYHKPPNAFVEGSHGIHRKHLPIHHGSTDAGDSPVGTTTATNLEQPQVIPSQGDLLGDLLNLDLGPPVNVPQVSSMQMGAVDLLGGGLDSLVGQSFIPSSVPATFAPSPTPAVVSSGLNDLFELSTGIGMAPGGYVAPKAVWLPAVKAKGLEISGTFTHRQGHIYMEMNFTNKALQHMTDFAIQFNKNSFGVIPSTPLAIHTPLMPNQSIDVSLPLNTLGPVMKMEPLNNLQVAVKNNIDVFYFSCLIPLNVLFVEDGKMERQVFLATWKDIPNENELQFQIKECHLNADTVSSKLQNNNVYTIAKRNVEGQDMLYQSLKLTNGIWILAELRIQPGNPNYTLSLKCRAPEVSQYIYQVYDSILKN
Sequence of Beta-2 adrenergic receptor (Homo sapiens) (P07550 whole entry, looked up): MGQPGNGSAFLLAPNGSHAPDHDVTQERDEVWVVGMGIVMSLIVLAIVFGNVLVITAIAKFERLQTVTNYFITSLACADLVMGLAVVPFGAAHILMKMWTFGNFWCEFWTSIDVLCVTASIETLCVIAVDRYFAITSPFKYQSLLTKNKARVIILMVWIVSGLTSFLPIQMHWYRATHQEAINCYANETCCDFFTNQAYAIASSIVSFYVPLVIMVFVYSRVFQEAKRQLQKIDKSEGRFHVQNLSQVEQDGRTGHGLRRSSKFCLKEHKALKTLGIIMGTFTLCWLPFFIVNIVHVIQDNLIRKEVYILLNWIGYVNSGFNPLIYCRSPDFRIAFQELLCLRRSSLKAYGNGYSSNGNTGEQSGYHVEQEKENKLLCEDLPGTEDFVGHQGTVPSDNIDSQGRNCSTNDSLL
Sequence of Integrin beta-1 (Homo sapiens) + Integrin alpha-4 (Homo sapiens) (P05556 whole entry, looked up): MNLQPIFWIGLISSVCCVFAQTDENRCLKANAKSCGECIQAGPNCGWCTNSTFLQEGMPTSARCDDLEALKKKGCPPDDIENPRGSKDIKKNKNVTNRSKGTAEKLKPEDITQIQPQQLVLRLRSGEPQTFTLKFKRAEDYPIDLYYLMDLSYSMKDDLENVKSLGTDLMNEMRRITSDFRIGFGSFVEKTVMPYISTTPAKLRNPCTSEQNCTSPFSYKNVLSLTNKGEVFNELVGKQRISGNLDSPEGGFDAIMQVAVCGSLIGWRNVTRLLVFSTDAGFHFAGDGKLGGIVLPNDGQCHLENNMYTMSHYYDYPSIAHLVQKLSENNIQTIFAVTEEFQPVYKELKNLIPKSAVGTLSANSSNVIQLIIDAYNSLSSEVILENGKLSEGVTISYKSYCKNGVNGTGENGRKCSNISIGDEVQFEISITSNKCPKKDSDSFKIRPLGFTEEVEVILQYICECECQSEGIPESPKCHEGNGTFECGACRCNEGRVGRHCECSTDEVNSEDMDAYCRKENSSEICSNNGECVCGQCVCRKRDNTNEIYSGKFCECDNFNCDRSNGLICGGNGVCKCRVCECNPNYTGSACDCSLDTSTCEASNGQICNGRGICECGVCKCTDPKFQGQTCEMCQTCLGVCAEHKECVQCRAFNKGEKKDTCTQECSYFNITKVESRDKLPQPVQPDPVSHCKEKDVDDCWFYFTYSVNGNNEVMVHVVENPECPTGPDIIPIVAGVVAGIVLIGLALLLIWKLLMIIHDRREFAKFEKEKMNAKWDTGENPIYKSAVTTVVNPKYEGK
Sequence of Integrin beta-1 (Homo sapiens) + Integrin alpha-4 (Homo sapiens) (P13612 whole entry, looked up): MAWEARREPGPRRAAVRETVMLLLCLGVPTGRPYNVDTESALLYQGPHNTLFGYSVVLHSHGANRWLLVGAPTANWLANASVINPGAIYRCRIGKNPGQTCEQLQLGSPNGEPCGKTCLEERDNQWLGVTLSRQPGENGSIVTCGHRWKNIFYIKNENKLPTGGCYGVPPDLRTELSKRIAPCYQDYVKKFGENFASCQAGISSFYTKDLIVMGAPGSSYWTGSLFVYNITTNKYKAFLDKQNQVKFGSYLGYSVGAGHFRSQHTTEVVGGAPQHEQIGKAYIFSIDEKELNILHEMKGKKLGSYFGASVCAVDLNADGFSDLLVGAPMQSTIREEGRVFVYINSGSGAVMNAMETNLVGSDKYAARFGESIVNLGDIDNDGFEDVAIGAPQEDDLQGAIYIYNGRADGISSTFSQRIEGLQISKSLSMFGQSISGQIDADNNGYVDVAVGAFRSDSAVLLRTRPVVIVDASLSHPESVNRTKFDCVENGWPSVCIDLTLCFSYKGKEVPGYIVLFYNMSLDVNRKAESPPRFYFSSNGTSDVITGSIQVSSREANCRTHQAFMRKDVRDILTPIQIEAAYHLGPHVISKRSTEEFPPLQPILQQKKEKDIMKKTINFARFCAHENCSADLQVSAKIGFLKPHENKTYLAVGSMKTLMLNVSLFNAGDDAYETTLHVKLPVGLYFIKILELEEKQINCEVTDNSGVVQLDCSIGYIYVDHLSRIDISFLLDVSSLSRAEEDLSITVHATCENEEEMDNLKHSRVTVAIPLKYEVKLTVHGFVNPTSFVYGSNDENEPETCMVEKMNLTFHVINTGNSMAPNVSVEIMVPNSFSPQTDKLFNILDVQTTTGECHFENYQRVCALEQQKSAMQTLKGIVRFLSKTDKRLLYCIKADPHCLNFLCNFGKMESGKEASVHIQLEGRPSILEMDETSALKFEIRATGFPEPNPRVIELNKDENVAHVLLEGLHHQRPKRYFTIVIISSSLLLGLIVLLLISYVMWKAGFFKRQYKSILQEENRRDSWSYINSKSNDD
Sequence of ATP-binding cassette sub-family B member 6 (Homo sapiens) (Q9NP58 whole entry, looked up): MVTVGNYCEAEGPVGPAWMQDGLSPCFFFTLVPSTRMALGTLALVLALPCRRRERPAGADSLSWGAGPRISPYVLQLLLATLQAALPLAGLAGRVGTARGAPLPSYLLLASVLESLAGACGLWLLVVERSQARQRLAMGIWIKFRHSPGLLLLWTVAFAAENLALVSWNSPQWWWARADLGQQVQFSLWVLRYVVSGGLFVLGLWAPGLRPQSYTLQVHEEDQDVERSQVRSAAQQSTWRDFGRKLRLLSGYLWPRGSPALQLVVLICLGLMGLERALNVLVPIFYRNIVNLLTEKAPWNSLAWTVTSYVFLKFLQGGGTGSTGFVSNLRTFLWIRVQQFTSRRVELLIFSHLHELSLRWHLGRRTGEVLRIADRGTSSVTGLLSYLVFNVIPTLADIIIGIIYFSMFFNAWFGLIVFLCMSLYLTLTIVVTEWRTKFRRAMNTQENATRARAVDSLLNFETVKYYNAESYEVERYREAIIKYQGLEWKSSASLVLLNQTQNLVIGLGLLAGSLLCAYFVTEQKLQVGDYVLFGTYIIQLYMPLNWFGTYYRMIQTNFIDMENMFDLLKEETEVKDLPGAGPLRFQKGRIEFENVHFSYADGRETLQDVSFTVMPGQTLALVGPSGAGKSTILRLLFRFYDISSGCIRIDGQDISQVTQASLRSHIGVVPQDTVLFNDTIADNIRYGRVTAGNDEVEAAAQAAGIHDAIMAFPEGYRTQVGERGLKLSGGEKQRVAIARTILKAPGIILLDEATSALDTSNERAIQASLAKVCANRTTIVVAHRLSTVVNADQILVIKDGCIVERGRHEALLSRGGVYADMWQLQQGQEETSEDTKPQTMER
Sequence of Beta-adrenergic receptor kinase 1 (Homo sapiens) (P25098 whole entry, looked up): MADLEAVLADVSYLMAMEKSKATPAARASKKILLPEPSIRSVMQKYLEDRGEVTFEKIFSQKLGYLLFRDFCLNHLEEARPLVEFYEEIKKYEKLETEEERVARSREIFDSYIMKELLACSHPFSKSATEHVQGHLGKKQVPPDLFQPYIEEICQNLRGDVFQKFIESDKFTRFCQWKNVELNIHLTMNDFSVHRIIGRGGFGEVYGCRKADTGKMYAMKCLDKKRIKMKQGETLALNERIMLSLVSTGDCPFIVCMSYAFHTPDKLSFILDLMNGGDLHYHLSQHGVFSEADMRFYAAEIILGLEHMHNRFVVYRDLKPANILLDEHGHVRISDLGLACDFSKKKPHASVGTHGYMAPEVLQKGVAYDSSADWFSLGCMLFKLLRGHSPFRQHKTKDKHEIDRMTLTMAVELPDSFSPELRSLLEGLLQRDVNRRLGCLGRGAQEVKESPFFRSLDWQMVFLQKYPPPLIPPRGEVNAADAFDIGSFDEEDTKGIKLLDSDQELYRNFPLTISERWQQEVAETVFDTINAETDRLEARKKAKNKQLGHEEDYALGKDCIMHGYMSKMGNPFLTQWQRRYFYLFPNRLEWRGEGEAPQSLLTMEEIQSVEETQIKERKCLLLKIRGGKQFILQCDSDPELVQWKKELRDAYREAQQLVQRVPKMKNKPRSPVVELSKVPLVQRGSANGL

With `CN(C)c1ccc(C(CN)c2c[nH]c3ccccc23)cc1` (stereo not drawn), in [1], the percent of DMSO control GFP was 106% (inactive). The GFP response vs DMSO in assay [2] was 109% (inactive); in [4] it was 108% (inactive). In assay [3], the percent response of DMSO control was 104% (inactive). For the same molecule, the GFP response, % of DMSO in [5] is 107% (inactive). In assay [6], this molecule registered a double positive events of 61.4%. The vesicle binding response in assay [6] was 112% (inactive). Moreover, the inhibition (in general, the change of the read-out against control, counted positive when it falls) is 9.63% (inactive) in assay [7], 33.6% (inactive) in assay [11] and -9% (inactive) in assay [15]. Moreover, the superoxide response (% of plate) in [8] was 99.4% (inactive). For the same molecule, in [9], the aptamer binding inhibition was -10% (inactive). Further, the results for the response in assay [10] and in assay [12] were 4.69% (inactive) and -9.67% (inactive), respectively. Besides, the binding (% of control) in assay [13] is 102% (inactive). For the same molecule, the efflux inhibition (fraction of control) in assay [14] was 0.09 (inactive). Besides, the differentiation response in assay [16] is -16.3% (inactive).

In the case of `CC(=O)Oc1ccc(C(c2ccc(OC(C)=O)cc2)c2ccccn2)cc1`, the percent of DMSO control GFP in assay [1] is 98.9% (inactive). In addition, the GFP response vs DMSO in [2] is 104% (inactive); in [4], 125% (inactive). Also, the percent response of DMSO control in assay [3] is 99.6% (inactive). The GFP response, % of DMSO in assay [5] was 117% (inactive). Besides, the double positive events in assay [6] turned out to be 63.6%. In addition, the vesicle binding response in assay [6] is 203% (inactive). Also, the inhibition is -42% (inactive) in assay [7], -3.7% (inactive) in [11] and 6% (inactive) in assay [15]. Further, the superoxide response (% of plate) in assay [8] was 105% (inactive). The aptamer binding inhibition in assay [9] is 4% (inactive). For the same molecule, the figures for the response in [10] and in [12] were -25.8% (inactive) and -1.07% (inactive), respectively. The binding (% of control) in assay [13] is 106% (inactive). Besides, the efflux inhibition (fraction of control) in assay [14] is 0.08 (inactive). The differentiation response in assay [16] was -7.94% (inactive).

`Cc1cccc2c(C(=O)O)cc(-c3cccnc3)nc12`: the percent of DMSO control GFP in [1] was 104% (inactive). The GFP response vs DMSO in assay [2] is 105% (inactive); in [4] it was 98% (inactive). Further, in assay [3], the percent response of DMSO control is 95.4% (inactive). The GFP response, % of DMSO in [5] was 101% (inactive). In assay [6], this molecule gave a double positive events of 63.5%. The vesicle binding response in [6] was 140% (inactive). Also, the inhibition in [7] was 3.7% (inactive); in [11], -0.94% (inactive); in [15], -3% (inactive). In addition, in assay [8], the superoxide response (% of plate) was 102% (inactive). The aptamer binding inhibition in assay [9] is 0% (inactive). The response is -8.08% (inactive) in assay [10] and 2.28% (inactive) in assay [12]. Moreover, the binding (% of control) in assay [13] is 95% (inactive). Also, in assay [14], the efflux inhibition (fraction of control) is -0.01 (inactive). Besides, the differentiation response in [16] was 7.09% (inactive).

On to `COc1cc(C(=O)OCCn2c(=O)c3c(ncn3CCN(C)C)n(C)c2=O)cc(OC)c1OC`, for which the percent of DMSO control GFP in assay [1] is 106% (inactive). Further, the GFP response vs DMSO in assay [2] is 103% (inactive); in assay [4] it was 112% (inactive). Further, the percent response of DMSO control in [3] was 101% (inactive). Also, the GFP response, % of DMSO in [5] was 117% (inactive). The same molecule showed a double positive events in assay [6] of 62.6%. Moreover, the vesicle binding response in assay [6] is 156% (inactive). Also, the inhibition in [7] is 4.84% (inactive); in assay [11] it was -2.34% (inactive); in assay [15], 9% (inactive). Besides, the superoxide response (% of plate) in assay [8] was 115% (inactive). Also, the aptamer binding inhibition in assay [9] is 6% (inactive). Also, the response is -24.2% (inactive) in assay [10] and -26.2% (inactive) in [12]. Besides, in assay [13], the binding (% of control) was 112% (inactive). Besides, in assay [14], the efflux inhibition (fraction of control) is -0.13 (inactive). In addition, in [16], the differentiation response was -6.96% (inactive).

Source of the values: PubChem BioAssay.
